Measured values: PubChem BioAssay AID743279 (National Center for Advancing Translational Sciences (NCATS), 2014)
The whole screen tested about 360,000 compounds, of which about 17,000 (4.7%) were called active. Roughly 5% stayed inconclusive and do not appear here. Rule as the data show it: active = activity change below about -50%; inconclusive = mostly about -30% to -49%; inactive = weaker than that. Many of the other results were omitted from the sample, so actives are more common in it than they were.

test: qHTS for Inhibitors of Inflammasome Signaling: IL-1-beta AlphaLISA Primary Screen; details: THP-1 LPS/ATP IL-1B secretion, 16 h; at 57.5 µM, hits give low values
Outline: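 THP-1 cells pretreated 1 hr with compounds (up to 57.5 uM final), then stimulated with LPS (250 ng/mL final) plus ATP (1.25 mM final); secreted IL-1B measured by AlphaLISA after 16 hr, decreased signal indicating inhibition.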
% is scaled to controls: 0 for no effect and ±100 for the full control effect.

Row | Structure (SMILES) | activity change
1 | Cc1noc(C)c1S(=O)(=O)N(C)C[C@H]1OCCCC[C@@H](C)Oc2ccc(NC(=O)CCCN(C)C)cc2C(=O)N([C@H](C)CO)C[C@@H]1C | 19.6% (inactive)
2 | CC1CCN(C(=O)c2ccccc2NC(=O)Cc2ccccc2)CC1 | 29.6% (inactive)
3 | COc1cc(CC(=O)NCc2cccs2)cc(OC)c1OC | 0% (inactive)
4 | O=C(NCc1ccccc1)C1CNCC(C(=O)NCc2ccccc2)C1 (stereo not given) | -14.4% (inactive)
5 | O=C(NC(Cc1ccccc1)C(=O)N1CCCC(C(F)(F)F)C1)c1ccccc1 (stereo not given) | 1.82% (inactive)
6 | Cc1ccc(Cn2cc(C(=O)NN)c(=O)c3ccc(F)cc32)cc1 | -11.4% (inactive)
7 | CCN(CC)C(=O)C1CCCN(Cc2cccc(Cl)c2)C1 (stereo not given) | -7.01% (inactive)
8 | O=C(N/N=C/c1ccc(Cl)cc1)c1nc2ccc([N+](=O)[O-])cc2c(=O)[nH]1 | 7.76% (inactive)
9 | Cc1cccc(CN2CCN(C3CN(Cc4ccccc4)S(=O)(=O)C3)CC2)c1 (stereo not given) | 5.62% (inactive)
10 | O=C(COc1ccc2ccccc2c1)N1CCN(C(=O)c2cccs2)CC1 | -11.7% (inactive)
11 | Cc1ccc(S(=O)(=O)N2[C@@H](Cc3ccccc3)CO[C@H]2CC(=O)OCc2ccccc2)cc1 | -0.839% (inactive)
12 | O=C1CCCN1CCCNC(=S)Nc1ccc(F)c(Cl)c1 | 4.41% (inactive)
13 | CCCNC(=O)c1cc(C2CCCCN2S(=O)(=O)c2ccc(C#N)cc2)on1 (stereo not given) | -18.6% (inactive)
14 | O=C(C1=C[C@H](c2ccc(C(F)(F)F)cc2)C[C@H](OCc2ccc(CO)cc2)O1)N1CCN(Cc2ccccc2)CC1 | -80.4% (active)
15 | CCOc1ccc(C(C)=O)cc1COC(=O)CNC(=O)c1cccs1 | -9.33% (inactive)
16 | Oc1cc2c(cc1O)CN(C(=S)NCCc1ccc(Cl)cc1)CCC2 | -66.9% (active)
17 | COc1cc(CN2CCC(n3nccc3NC(=O)CCCc3ccccc3)CC2)ccc1O | 0% (inactive)
18 | CCNc1nc(Oc2ccc(C(=O)OC)cc2)nc(N2CCOCC2)n1 | 7.61% (inactive)
19 | COc1ccc(CN2CCN(Cc3cn(C)nc3-c3ccccc3)CC2CCO)c(C)c1C (stereo not given) | -57.9% (active)
20 | O=C(Nc1ccc(Br)cn1)c1ccc([N+](=O)[O-])o1 | -155% (active)
21 | CC(OC(=O)C1CC(=O)N(Cc2ccccc2)C1)C(=O)Nc1ccccc1[N+](=O)[O-] (stereo not given) | 16.6% (inactive)
22 | CSCC[C@H](NC(=O)NCCc1ccc(F)cc1)C(=O)O | 3.5% (inactive)
23 | CCN1C(=O)[C@H]2[C@@H](c3ccccc3)N[C@]3(CCCN(Cc4ccc(C)cc4)C3=O)[C@H]2C1=O | -7.34% (inactive)
24 | O=C(CCNS(=O)(=O)c1ccccc1)NCCCc1ccccc1 | 14.3% (inactive)
25 | CSC1=N/C(=C\C=C\c2cccs2)C(=O)S1 | -92.1% (active)
